The values that follow come from PubChem BioAssay (NCATS).

Records with an inconclusive call do not appear. Where a call stands in place of a potency, no number is given. Calls of active or inactive are those of the source. Unless noted, calls come from the whole dose curve; as a rule, active = well fitted curve in the direction sought with a large enough effect; inconclusive = small, poorly fitted or top-dose-only effect, or another doubt; inactive = no such curve, though single readings can be large; an effect the other way counts as inactive or inconclusive.

The target in experiment [1] is Luciferin 4-monooxygenase (Photinus pyralis) (UniProt P08659). In words: Biochemical firefly luciferase enzyme assay for NPC (AID 624030). Note: nearly all actives have a fitted effect of over 70% in size. Note: potency is the fitted concentration of half-maximal effect. The essentials: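 Purified P. pyralis luciferase at 10 nM in 50 mM Tris Acetate (final), luminescence read within 5 minutes of enzyme addition to compounds. Activity normalised to PTC124 versus DMSO; concentration-response curves classed by r2, magnitude and activity.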

Experiment [2] in a line: S16 Schwann cell viability assay (CellTiter-Glo assay) (AID 624031). Note: nearly all actives have a fitted effect of over 70% in size. Note: potency is the fitted concentration of half-maximal effect. An outline of the steps: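 Following overnight culture in 10% FBS DMEM, parental S16 rat Schwann cells are dosed for 24 h at 37 °C. Viability is read as CellTiter-Glo luminescence and expressed as % activity relative to DMSO (0%) and no-cell wells.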
(In general: Cellular ATP, detected with luciferase, serves as a proxy for viable cell number.)

Experiment [3] is described as follows: S16 Schwann cell PMP22 intronic element firefly luciferase assay (AID 624032). Note: nearly all actives have a fitted effect of over 30% in size. Note: potency is the fitted concentration of half-maximal effect. The essentials: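 Rat S16 Schwann cells stably carrying firefly luciferase driven by a PMP22 intronic element, in 10% FBS, treated 24 h at 37 C. ONE-Glo luminescence normalized to PTC124 control and DMSO (0%); curves classed by r2, magnitude and activity.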
Experiment [4] in a line: S16 Schwann cell PMP22 intronic element beta-lactamase assay (AID 624044; calls by dose curve; note: nearly all actives have a fitted effect of over 15% in size). The essentials: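 Rat S16 Schwann cells with beta-Lac driven by a PMP22 intronic element, compound-treated 24 h at 37 °C. LiveBLAzer FRET B/G read: 460 nm normalized to potassium clavulanate vs DMSO; 535 nm FRET as viability; concentration-effect curves classified.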
For experiment [5], the target named is Glutaminase kidney isoform, mitochondrial (Homo sapiens) (UniProt O94925). Nature of the experiment: qHTS for Inhibitors of Glutaminase (GLS): LOPAC Validation (AID 624146).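 Note: glutamate product detected by oxidase and peroxidase coupled Amplex red fluorescence gain; series mostly up to about 46 µM; nearly all actives have a fitted effect of over 60% in size.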 An outline of the steps: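 hKGA in 45 mM KH2PO4 (pH 8.2), 0.02% Tween-20 with compound, then 1mM L-Glutamine (stock as added) plus glutamate oxidase/HRP/Amplex red coupling mix. Fluorescence read initially and after 30 min at RT; signal change reflects glutamate formation.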
Background: In qHTS, concentration-response curves come from the screen itself.

Experiment [6] is described as follows: qHTS of Trypanosoma Brucei Inhibitors: LOPAC Validation (AID 624147). An outline of the steps: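 Glycolytic pyruvate kinase of T. brucei was incubated with substrate, test compound and 130 uM ADP for 45 minutes at room temperature. Luminescent Kinase-Glo Plus signal was measured after 10 minutes.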
The target of experiment [7] is Glucagon-like peptide 1 receptor (Homo sapiens) (UniProt P43220). Nature of the experiment: qHTS of GLP-1 Receptor Agonists: LOPAC Validation (AID 624148).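 Note: higher luminescence signal means agonism.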 The essentials:
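HEK293 cells stably co-expressing GLP-1R and a cAMP-responsive luciferase reporter, plated 12 hours before compound, then incubated 4-6 hr at 37 deg C. Luminescence read 12 min after detection reagent.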

The target of experiment [8] is Voltage-gated inwardly rectifying potassium channel KCNH2 (Homo sapiens) (UniProt Q12809). In words: qHTS Assay for Small Molecule Inhibitors of the Human hERG Channel Activity (AID 588834).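 Note: top concentration of the series differs between compounds; lower thallium flux fluorescence means stronger hERG block; nearly all actives have a fitted effect of over 50% in size.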 The essentials:
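Kinetic FDSS fluorescence; U2OS + hERG BacMam (~100 virus particles/cell); FluxOR Tl+ flux; ~10 min cpd; AC50 (Hill).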

Chain of Luciferin 4-monooxygenase (Photinus pyralis) (P08659 whole entry, looked up): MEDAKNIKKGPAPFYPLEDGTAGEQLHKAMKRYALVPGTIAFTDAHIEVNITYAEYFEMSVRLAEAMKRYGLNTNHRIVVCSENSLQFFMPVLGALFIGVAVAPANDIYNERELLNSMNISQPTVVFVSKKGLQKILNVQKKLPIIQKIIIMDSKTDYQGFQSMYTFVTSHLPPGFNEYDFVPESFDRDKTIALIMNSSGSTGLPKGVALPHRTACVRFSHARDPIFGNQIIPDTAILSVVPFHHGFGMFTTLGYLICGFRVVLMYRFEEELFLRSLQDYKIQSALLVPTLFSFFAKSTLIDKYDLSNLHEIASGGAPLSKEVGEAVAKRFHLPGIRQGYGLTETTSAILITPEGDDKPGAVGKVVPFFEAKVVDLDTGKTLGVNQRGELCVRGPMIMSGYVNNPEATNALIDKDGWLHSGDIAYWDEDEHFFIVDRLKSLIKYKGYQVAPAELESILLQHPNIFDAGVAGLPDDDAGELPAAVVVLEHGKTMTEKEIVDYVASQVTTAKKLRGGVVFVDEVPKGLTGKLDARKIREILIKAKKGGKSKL
Chain of Glucagon-like peptide 1 receptor (Homo sapiens) (P43220 whole entry, looked up): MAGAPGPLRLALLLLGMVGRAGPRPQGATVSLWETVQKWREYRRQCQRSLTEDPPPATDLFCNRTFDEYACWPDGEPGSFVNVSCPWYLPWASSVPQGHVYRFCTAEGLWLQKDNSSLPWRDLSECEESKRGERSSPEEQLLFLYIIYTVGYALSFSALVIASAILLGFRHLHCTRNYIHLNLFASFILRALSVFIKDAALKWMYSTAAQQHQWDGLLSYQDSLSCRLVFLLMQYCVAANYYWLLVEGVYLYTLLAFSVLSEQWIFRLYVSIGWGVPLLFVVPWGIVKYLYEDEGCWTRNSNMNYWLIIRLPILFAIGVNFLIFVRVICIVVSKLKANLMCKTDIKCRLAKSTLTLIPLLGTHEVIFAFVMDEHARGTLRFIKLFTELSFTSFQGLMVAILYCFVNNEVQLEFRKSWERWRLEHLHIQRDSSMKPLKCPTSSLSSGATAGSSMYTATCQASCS
Chain of Glutaminase kidney isoform, mitochondrial (Homo sapiens) (O94925 whole entry, looked up, canonical isoform): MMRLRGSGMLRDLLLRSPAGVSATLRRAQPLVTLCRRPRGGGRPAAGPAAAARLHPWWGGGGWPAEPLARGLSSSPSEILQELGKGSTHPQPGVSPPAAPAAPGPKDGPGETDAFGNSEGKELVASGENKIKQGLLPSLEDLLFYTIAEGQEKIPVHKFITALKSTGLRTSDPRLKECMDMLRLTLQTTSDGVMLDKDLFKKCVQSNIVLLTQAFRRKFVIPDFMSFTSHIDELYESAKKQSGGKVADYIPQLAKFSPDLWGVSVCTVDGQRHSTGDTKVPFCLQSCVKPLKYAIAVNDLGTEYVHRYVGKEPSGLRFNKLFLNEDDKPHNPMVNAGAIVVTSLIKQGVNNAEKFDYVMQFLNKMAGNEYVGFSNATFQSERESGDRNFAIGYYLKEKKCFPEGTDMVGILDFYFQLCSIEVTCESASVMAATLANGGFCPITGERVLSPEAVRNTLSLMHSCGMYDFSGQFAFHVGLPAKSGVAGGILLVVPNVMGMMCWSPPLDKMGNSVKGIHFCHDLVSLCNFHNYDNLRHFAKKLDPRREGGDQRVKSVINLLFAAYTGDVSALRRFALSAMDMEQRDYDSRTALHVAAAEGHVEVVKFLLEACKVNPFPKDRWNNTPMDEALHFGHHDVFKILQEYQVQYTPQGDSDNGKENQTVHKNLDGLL
Chain of Voltage-gated inwardly rectifying potassium channel KCNH2 (Homo sapiens) (Q12809 whole entry, looked up): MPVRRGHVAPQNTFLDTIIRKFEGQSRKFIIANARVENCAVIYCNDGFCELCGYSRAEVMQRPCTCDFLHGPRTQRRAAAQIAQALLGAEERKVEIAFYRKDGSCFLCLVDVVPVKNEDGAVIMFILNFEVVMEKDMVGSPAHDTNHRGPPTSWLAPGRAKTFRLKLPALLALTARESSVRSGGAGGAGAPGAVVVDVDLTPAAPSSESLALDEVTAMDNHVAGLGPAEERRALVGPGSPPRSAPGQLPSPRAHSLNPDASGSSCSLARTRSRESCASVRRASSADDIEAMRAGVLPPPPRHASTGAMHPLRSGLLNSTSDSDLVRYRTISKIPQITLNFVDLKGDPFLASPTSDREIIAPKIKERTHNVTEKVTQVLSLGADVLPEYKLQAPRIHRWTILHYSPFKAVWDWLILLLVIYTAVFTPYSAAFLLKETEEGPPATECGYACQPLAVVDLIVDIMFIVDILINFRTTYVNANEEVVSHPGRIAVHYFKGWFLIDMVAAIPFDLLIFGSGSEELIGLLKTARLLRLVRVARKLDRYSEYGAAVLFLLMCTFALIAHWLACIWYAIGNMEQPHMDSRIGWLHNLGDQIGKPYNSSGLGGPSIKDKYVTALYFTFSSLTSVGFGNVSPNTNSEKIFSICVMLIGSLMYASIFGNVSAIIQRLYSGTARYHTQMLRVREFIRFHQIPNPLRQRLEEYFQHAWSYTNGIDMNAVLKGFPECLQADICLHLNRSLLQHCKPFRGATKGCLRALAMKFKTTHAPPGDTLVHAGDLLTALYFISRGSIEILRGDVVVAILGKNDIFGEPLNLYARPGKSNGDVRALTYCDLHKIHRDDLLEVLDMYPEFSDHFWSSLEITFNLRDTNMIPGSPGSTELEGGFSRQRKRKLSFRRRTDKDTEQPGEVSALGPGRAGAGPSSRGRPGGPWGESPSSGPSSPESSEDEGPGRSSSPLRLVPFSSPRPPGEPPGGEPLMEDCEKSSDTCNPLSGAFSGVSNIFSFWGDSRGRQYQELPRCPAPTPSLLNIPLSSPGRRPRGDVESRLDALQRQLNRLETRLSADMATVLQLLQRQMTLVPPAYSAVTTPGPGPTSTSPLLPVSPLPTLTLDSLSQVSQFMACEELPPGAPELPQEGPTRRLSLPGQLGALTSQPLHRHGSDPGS

On to `CC(C)Oc1ccc2c(=O)c(-c3ccccc3)coc2c1`, for which, in experiment [1], the Potency is 2.03 µM (active).
In the case of `CC(C)c1nc(CN(C)C(=O)N[C@H](C(=O)N[C@@H](Cc2ccccc2)C[C@H](O)[C@H](Cc2ccccc2)NC(=O)OCc2cncs2)C(C)C)cs1`, in experiment [1], the Potency result was “inactive”.
Take `CCC1=C(C)CN(C(=O)NCCc2ccc(S(=O)(=O)NC(=O)NC3CCC(C)CC3)cc2)C1=O` (stereo unspecified): the Potency entry in experiment [1], in experiment [2] and in experiment [4] was “inactive” each time. Besides, in experiment [3], the Potency is 32.2 µM (active).
`COc1cc(Nc2c(C#N)cnc3cc(OCCCN4CCN(C)CC4)c(OC)cc23)c(Cl)cc1Cl`: in experiment [1], the Potency entry is “inactive”.
Take `CC(C)[N+]1(C)[C@@H]2CC[C@H]1CC(OC(=O)C(CO)c1ccccc1)C2` (stereo partly specified): the Potency result in experiment [1] was “inactive”.
With `C[C@@H](N)C1CCC(C(=O)Nc2ccncc2)CC1` (stereo partly specified), the Potency entry in experiment [5] and in experiment [6] was “inactive” each time. Besides, the call in experiment [7] was inactive.
`COc1cc2c(N3CCN(C(=O)Nc4ccc(OC(C)C)cc4)CC3)ncnc2cc1OCCCN1CCCCC1`: the Potency result in experiment [1] was “inactive”.
With `Oc1ccc2ccccc2c1SSc1c(O)ccc2ccccc12`, the outcome in experiment [7] was inactive.
With `O=C1CCc2ccc(OCCCCN3CCN(c4cccc(Cl)c4Cl)CC3)cc2N1`, the Potency result in experiment [1] and in experiment [4] was “inactive” throughout. Also, the Potency in experiment [2] was 32.2 µM (active); in experiment [3] it was 22.8 µM (active).
Turning to `COc1cc2c(cc1OC)C1CC(=O)C(CC(C)C)CN1CC2` (stereo unspecified), the Potency result in experiment [1], in experiment [2] and in experiment [6] was “inactive” each time. Also, the call in experiment [7] was inactive.
`Cc1nc2n(c(=O)c1CCN1CCC(c3noc4cc(F)ccc34)CC1)CCCC2`: the Potency result in experiment [1], in experiment [2] and in experiment [4] was “inactive” in each case.
For the compound `Cc1nccn1CC1CCc2c(c3ccccc3n2C)C1=O` (stereo unspecified), the Potency entry in experiment [1] was “inactive”.
In the case of `Cc1ccc(NC(=O)c2ccc(CN3CCN(C)CC3)cc2)cc1Nc1nccc(-c2cccnc2)n1`, in experiment [1], the Potency was 12.8 µM (active). Also, the Potency entry in experiment [3] is “inactive”.
For the compound `COc1cc2nc(N3CCN(C(=O)C4CCCO4)CC3)nc(N)c2cc1OC` (stereo unspecified), the Potency result in experiment [5] and in experiment [6] was “inactive” each time. Besides, the outcome in experiment [7] was inactive.
As for `Nc1nc(N)c(N=O)c(OCC2CCCCC2)n1`, the Potency result in experiment [5] and in experiment [6] was “inactive” throughout. Further, the compound was classed as inactive in experiment [7].
For `Cc1cccc(C)c1OCC(=O)N[C@@H](Cc1ccccc1)[C@@H](O)C[C@H](Cc1ccccc1)NC(=O)[C@H](C(C)C)N1CCCNC1=O`, the Potency entry in experiment [1] is “inactive”.
Regarding `C=CCc1cc(OC)c(O)c(C(=O)NCCO)c1`, the Potency result in experiment [1], in experiment [2] and in experiment [3] was “inactive” in each case.
For the compound `CCOC(=O)C(C)Oc1cccc2c(=O)n(CC(=O)Nc3ccc4c(c3)OCCO4)ccc12` (stereo unspecified), the Potency result in experiment [5] and in experiment [6] was “inactive” in each case. The outcome in experiment [7] was inactive.
On to `O=C(CCc1ccc(O)cc1)c1c(O)cc(O)cc1O`, for which the Potency entry in experiment [6] was “inactive”. In experiment [7], the compound was classed as inactive.
As for `Cc1cccc(C#Cc2ccccc2)n1`, the Potency result in experiment [8] and in experiment [6] was “inactive” in each case. In addition, the outcome in experiment [7] was inactive.
On to `Cc1ccc(Nc2nccc(N(C)c3ccc4c(C)n(C)nc4c3)n2)cc1S(N)(=O)=O`, for which the Potency entry in experiment [1] was “inactive”.
